# From PubChem BioAssay (NCI)
# The panel holds about 83,000 compounds, 20% with a hit somewhere; the sample as a whole holds those more often.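 Negative percent growth values reflect cell death: -40 means 40% of the cells present at the start died, and -100 means all died.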 A number with no mark means an inactive call. The source made the active and inactive calls. How the source made its calls: active means growth percent below 10; inactive means the rest.
# Tested on: RXF 393 renal
# Test: NCI-60 one-dose screen, 48 h (100 = growth as untreated, 0 = no growth, -100 = all killed)
# Conditions: 10 µM unless noted
row,SMILES,growth
1,CC(=O)CCC(=O)OCc1cc(=O)c(O)co1,113%
2,O=C(c1nc2ccccc2[nH]1)C1C(c2ccc(Cl)cc2)C2CC3CCCC[C@H]3N2[C@@]12C(=O)Nc1cc(Cl)ccc12 (stereo partly specified),35.7%
3,COc1cccc(-c2nc3occn3c2-c2ccnc(NCCNS(=O)(=O)c3cccc4ccccc34)n2)c1,102%
4,COc1cc(-c2n/c(=C\c3c(O)[nH]c4ccc(Cl)cc34)cc3c2=Nc2ccccc2-3)ccc1F,-78.7% (active)
5,NNC(=O)c1ccc(-n2nc(-c3ccccc3)c3ccccc32)cc1,61.7%
6,O=C1Nc2cc(-c3cccc(O)c3)ccc2/C1=C/c1ccc[nH]1,-39.8% (active)
7,COc1cccc(/C=N/NC(=O)c2cnn3c2NC(c2ccccc2)C3)c1Oc1ccccc1 (stereo unspecified),82.1%
8,S=c1cc(S)c2cc(Br)ccc2[nH]1,111%
9,O=C(NCCc1ccccc1)Nc1ccc2cc3ccc(NC(=O)NCCc4ccccc4)cc3nc2c1,-21.5% (active)
10,CCN(CC)CCCC(C)Nc1cc(O)cc2cccnc12 (stereo unspecified),105%
11,CCOC(=O)C1=C(C)NC(SCc2cc(=O)oc3ccc(F)cc23)=N[C@@H]1c1cccc2ccccc12,117%
12,COc1ccc(C(=O)c2cc(OC)c(OC)c(OC)c2)cc1O,0.69% (active)
13,CCCOC(=O)N[C@H]1CCc2c(Cl)c(OC)c(OC)c(OC)c2-c2ccc(SC)c(=O)cc21,24.3%
14,Cc1ccc(/C=N/NC(=O)CSc2nc3ccccc3c(=O)n2Cc2ccc(S(N)(=O)=O)cc2)cc1,86.8%
15,O=C(CCN1CCCC1)Nc1ccc2c(NCCCCc3ccccc3)c3ccccc3nc2c1,7.61% (active)
16,CSc1nc2sc3cccc(Cl)c3n2c(=N)c1C#N,131%
17,C#CCNC(=O)c1cccc2c1cc(C)n2-c1nc2c(c(NCc3ccccc3)n1)CCCC2,-68.1% (active)
18,Cc1ccc(S(=O)(=O)NNC(=O)/C(=C\c2ccc(Cl)cc2)c2nc3ccccc3s2)cc1,101%
19,O=[N+]([O-])CC(c1ccccc1)c1c[nH]c2ccccc12 (stereo unspecified),64.3%

row,SMILES,growth
1,Nc1nc(Nc2ccccc2SSc2ccccc2Nc2nc(N)nc(-c3ccc(C(F)(F)F)cc3)n2)nc(-c2ccc(C(F)(F)F)cc2)n1,78.6%
2,CCCCCC(=O)Oc1ccc(/C(=C(\C)c2ccccc2)c2ccc(OCCN3CCCCC3)cc2)cc1,82.7%
3,C/C(=N\Nc1cc(C)nc2ccc(Br)cc12)c1ccc([N+](=O)[O-])cc1,68.6%
4,COc1cccc(-c2ccc3c(c2)NC(=O)/C3=C\c2ccc[nH]2)c1,32.2%
5,CCC(=O)Oc1ccc(/C(=C(\C)c2ccccc2)c2ccc(OCCN3CCCCC3)cc2)cc1,73.9%
6,COc1cc(CC(=O)c2ccc(O)c(OC)c2)ccc1O,102%
7,Brc1ccc2[nH]cc(-c3cncn3CCc3ccccc3)c2c1,38.1%
8,CCNC(=O)Oc1ccc(/C(=C(\C)c2ccccc2)c2ccc(OCCCN(C)C)cc2)cc1,76.1%
9,O=C(/C=C/c1ccc(F)cc1)c1ccc(NC(=O)N2CCN(c3cc4c(cc3F)c(=O)c(C(=O)O)cn4C3CC3)CC2)cc1,98.3%
10,O=S(=O)(NCCNc1nccc(-c2c(-c3cccc(O)c3)nc3occn23)n1)c1ccccc1,90.3%
11,COc1ccc(C(=O)c2cc(C)c(OC)c(C)c2)c(OC)c1N(C(=O)CCl)C(=O)CCl,23.7%
12,O=C(/C=C/c1ccc[nH]1)c1ccc(-n2ccc(C(F)(F)F)n2)c(F)c1,91.1%
13,COc1ccc(C(=O)C2C(C#N)C(C#N)C3c4ccccc4C=CN23)cc1 (stereo unspecified),77.9%
14,c1ccc(-c2cn3c(ccc4ccccc43)n2)cc1,86%
15,CNC(=O)c1cccc(Cn2nc(C)c(NC(=O)c3ccc(COc4ccc(C(F)(F)F)cc4C)cc3)c2C)n1,64.5%
16,COc1ccc(OC)c(-c2cc(-c3ccc(Cl)cc3)c3c(N)c(C(=O)c4ccc(Cl)cc4)sc3n2)c1,115%
17,CCCOc1ccc(/C=N/Nc2cc(C)nc3ccc(Cl)cc23)cc1,-18.9% (active)
18,O=C(Cc1ccccc1)NNc1nc(Cl)nc(N2CCN(C(c3ccccc3)c3ccccc3)CC2)n1,85.8%
19,C#CCNC(=O)[C@H](Cc1ccccc1)NC(=O)[C@]12CC[C@@H](C(=C)C)[C@@H]1[C@H]1CC[C@@H]3[C@@]4(C)CCC(=O)C(C)(C)[C@@H]4CC[C@@]3(C)[C@]1(C)CC2,82.9%

# Tested on: SF-268 CNS
# Test: as above
# Conditions: 10 µM unless noted
row,SMILES,growth
1,CC(=O)CCC(=O)OCc1cc(=O)c(O)co1,97.7%
2,O=C(c1nc2ccccc2[nH]1)C1C(c2ccc(Cl)cc2)C2CC3CCCC[C@H]3N2[C@@]12C(=O)Nc1cc(Cl)ccc12 (stereo partly specified),42.2%
3,COc1cccc(-c2nc3occn3c2-c2ccnc(NCCNS(=O)(=O)c3cccc4ccccc34)n2)c1,96.8%
4,COc1cc(-c2n/c(=C\c3c(O)[nH]c4ccc(Cl)cc34)cc3c2=Nc2ccccc2-3)ccc1F,-40.1% (active)
5,NNC(=O)c1ccc(-n2nc(-c3ccccc3)c3ccccc32)cc1,64%
6,O=C1Nc2cc(-c3cccc(O)c3)ccc2/C1=C/c1ccc[nH]1,15.4%
7,COc1cccc(/C=N/NC(=O)c2cnn3c2NC(c2ccccc2)C3)c1Oc1ccccc1 (stereo unspecified),88.3%
8,S=c1cc(S)c2cc(Br)ccc2[nH]1,99%
9,O=C(NCCc1ccccc1)Nc1ccc2cc3ccc(NC(=O)NCCc4ccccc4)cc3nc2c1,-54.2% (active)
10,CCN(CC)CCCC(C)Nc1cc(O)cc2cccnc12 (stereo unspecified),98.6%
11,CCOC(=O)C1=C(C)NC(SCc2cc(=O)oc3ccc(F)cc23)=N[C@@H]1c1cccc2ccccc12,94.3%
12,COc1ccc(C(=O)c2cc(OC)c(OC)c(OC)c2)cc1O,29.3%
13,CCCOC(=O)N[C@H]1CCc2c(Cl)c(OC)c(OC)c(OC)c2-c2ccc(SC)c(=O)cc21,24.7%
14,Cc1ccc(/C=N/NC(=O)CSc2nc3ccccc3c(=O)n2Cc2ccc(S(N)(=O)=O)cc2)cc1,78.2%
15,O=C(CCN1CCCC1)Nc1ccc2c(NCCCCc3ccccc3)c3ccccc3nc2c1,-73.2% (active)
16,CSc1nc2sc3cccc(Cl)c3n2c(=N)c1C#N,102%
17,C#CCNC(=O)c1cccc2c1cc(C)n2-c1nc2c(c(NCc3ccccc3)n1)CCCC2,-23.6% (active)
18,Cc1ccc(S(=O)(=O)NNC(=O)/C(=C\c2ccc(Cl)cc2)c2nc3ccccc3s2)cc1,91.9%
19,O=[N+]([O-])CC(c1ccccc1)c1c[nH]c2ccccc12 (stereo unspecified),65.1%

row,SMILES,growth
1,Nc1nc(Nc2ccccc2SSc2ccccc2Nc2nc(N)nc(-c3ccc(C(F)(F)F)cc3)n2)nc(-c2ccc(C(F)(F)F)cc2)n1,50.4%
2,CCCCCC(=O)Oc1ccc(/C(=C(\C)c2ccccc2)c2ccc(OCCN3CCCCC3)cc2)cc1,84.5%
3,C/C(=N\Nc1cc(C)nc2ccc(Br)cc12)c1ccc([N+](=O)[O-])cc1,97.8%
4,COc1cccc(-c2ccc3c(c2)NC(=O)/C3=C\c2ccc[nH]2)c1,80.8%
5,CCC(=O)Oc1ccc(/C(=C(\C)c2ccccc2)c2ccc(OCCN3CCCCC3)cc2)cc1,80.3%
6,COc1cc(CC(=O)c2ccc(O)c(OC)c2)ccc1O,102%
7,Brc1ccc2[nH]cc(-c3cncn3CCc3ccccc3)c2c1,50.3%
8,CCNC(=O)Oc1ccc(/C(=C(\C)c2ccccc2)c2ccc(OCCCN(C)C)cc2)cc1,72.1%
9,O=C(/C=C/c1ccc(F)cc1)c1ccc(NC(=O)N2CCN(c3cc4c(cc3F)c(=O)c(C(=O)O)cn4C3CC3)CC2)cc1,89.9%
10,O=S(=O)(NCCNc1nccc(-c2c(-c3cccc(O)c3)nc3occn23)n1)c1ccccc1,85.3%
11,COc1ccc(C(=O)c2cc(C)c(OC)c(C)c2)c(OC)c1N(C(=O)CCl)C(=O)CCl,24.6%
12,O=C(/C=C/c1ccc[nH]1)c1ccc(-n2ccc(C(F)(F)F)n2)c(F)c1,93.6%
13,COc1ccc(C(=O)C2C(C#N)C(C#N)C3c4ccccc4C=CN23)cc1 (stereo unspecified),91%
14,c1ccc(-c2cn3c(ccc4ccccc43)n2)cc1,74.7%
15,CNC(=O)c1cccc(Cn2nc(C)c(NC(=O)c3ccc(COc4ccc(C(F)(F)F)cc4C)cc3)c2C)n1,61.2%
16,COc1ccc(OC)c(-c2cc(-c3ccc(Cl)cc3)c3c(N)c(C(=O)c4ccc(Cl)cc4)sc3n2)c1,100%
17,CCCOc1ccc(/C=N/Nc2cc(C)nc3ccc(Cl)cc23)cc1,83.8%
18,O=C(Cc1ccccc1)NNc1nc(Cl)nc(N2CCN(C(c3ccccc3)c3ccccc3)CC2)n1,100%
19,C#CCNC(=O)[C@H](Cc1ccccc1)NC(=O)[C@]12CC[C@@H](C(=C)C)[C@@H]1[C@H]1CC[C@@H]3[C@@]4(C)CCC(=O)C(C)(C)[C@@H]4CC[C@@]3(C)[C@]1(C)CC2,74.3%
